Sampled rows, rich in hits. Any-hit rate of the full collection: about 7.3%.
FMDV antiviral – High Throughput Screening for Foot and Mouth Disease Virus Antivirals. Potency, µM (highest dose often 57.9 µM), for the others: at the highest dose activity change, negative = inhibition, hits mostly inhibitors. AID 1159524, 2015. hit rate 1.2% among 410,000. FMDV antiviral cell-based qHTS; calls by dose curve; tested in HEK293T cells; also: read-out not given here; potency is read from the fitted curve at half-maximal effect; nearly all actives have a fitted effect of over 45% in size
AmpC inh detg – qHTS Inhibitors of AmpC Beta-Lactamase (assay with detergent); P00811; AmpC hydrolysis of nitrocefin, absorbance 480 nm, 0.01% Triton; Potency, µM (series often up to 114 µM), without a hit: at the highest dose activity change, negative = inhibition, most hits filed as inhibitors; hit rate 0.041% among 370,000; AID 485294, 2010;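 also: potency is read from the fitted curve at half-maximal effect; 0% = no-compound wells and -100% = no-enzyme wells; nearly all actives have a fitted effect of over 25% in size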
Target sequence (P00811 whole entry, looked up): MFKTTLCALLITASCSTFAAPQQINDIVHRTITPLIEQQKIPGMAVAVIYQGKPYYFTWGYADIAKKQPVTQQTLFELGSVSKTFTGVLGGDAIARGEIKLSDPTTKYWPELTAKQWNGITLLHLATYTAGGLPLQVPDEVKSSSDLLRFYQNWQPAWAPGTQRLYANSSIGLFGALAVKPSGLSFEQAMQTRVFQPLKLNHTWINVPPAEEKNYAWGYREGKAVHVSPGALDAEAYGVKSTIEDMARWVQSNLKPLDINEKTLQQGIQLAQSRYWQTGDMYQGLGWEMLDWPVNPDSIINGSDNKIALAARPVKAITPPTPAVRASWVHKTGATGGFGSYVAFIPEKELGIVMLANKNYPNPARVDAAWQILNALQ
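AmpC (5.3 nM in the dispensed reagent) in 20 mM phosphate pH 7.0 with 0.01% (detergent screen) or 0.0001% Triton X-100 was preincubated with compounds for 15 min at room temperature. Nitrocefin was then added from an 800 uM solution, and hydrolysis was followed at 480 nm.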
HCV inh – qHTS Assay for Inhibitors of Hepatitis C Virus (HCV) | Huh7.5.1 HCVcc-Cre infection, luciferase reporter, 44 h | Potency, µM (top dose mostly 41.8 µM), for inactives: at the top dose activity change, negative = inhibition, most hits filed as inhibitors | hit rate 3.4% among 340,000; also: potency is read from the fitted curve at half-maximal effect
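HCVcc-Cre virus at an moi near 0.5 was added right after compound to cells cultured 4 h from seeding (1,000 cells/well). Luciferase activity was determined 44 h later, 15 min after substrate addition at RT.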
HCMV inh – qHTS Assay for inhibitors of the human cytomegalovirus (HCMV). HFF cells, HCMV-luciferase reporter, 72 h; hits give low values. activity change, negative = inhibition, % at 57.5 µM. hit rate 4.5% among 410,000; in the data active = activity change below about -60%; inconclusive = no clear call, values can overlap the other calls; inactive = above about -39%
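After 16 h attachment at 37C, HFF cells received test compound and HCMV-luciferase (1 PFU/cell); reporter luminescence read 72 h later, data normalized against buffer-only and known inhibitor Salinomycin.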
AmpC inh no detg – qHTS Inhibitors of AmpC Beta-Lactamase (assay without detergent). P00811. Potency, µM (doses to about 57.1 µM), for the others: at the top dose activity change, negative = inhibition, usual class: inhibitors. AmpC nitrocefin hydrolysis, absorbance 480 nm, 0.0001% Triton. hit rate 0.52% among 330,000;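 also: potency is read from the fitted curve at half-maximal effect; plate controls were no compound for no effect and no enzyme for full effect; nearly all actives have a fitted effect of over 20% in size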
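AmpC (5.3 nM in the dispensed reagent) in 20 mM phosphate pH 7.0 with 0.01% (detergent screen) or 0.0001% Triton X-100 was preincubated with compounds for 15 min at room temperature. Nitrocefin was then added from an 800 uM solution, and hydrolysis was followed at 480 nm.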
Active calls of the source: *. Unless noted, calls follow the shape of the dose curve; as a rule, active = well fitted curve in the direction sought with a large enough effect; inconclusive = small, poorly fitted or top-dose-only effect, or another doubt; inactive = no such curve, though single readings can be large; an effect the other way counts as inactive or inconclusive. Unless noted, % is scaled to controls: 0 for no effect and ±100 for the full control effect.

How did CCN(C(=O)COC(=O)CCCc1c[nH]c2ccccc12)c1c(N)n(Cc2ccccc2)c(=O)[nH]c1=O do in these assays?
FMDV antiviral: -6%; HCV inh: 5%; HCMV inh: 0

Results for COc1ccc(N(C)S(=O)(=O)c2cccc(C(=O)Nc3cc(OC)ccc3OC)c2)cc1 ?
FMDV antiviral: inconclusive; AmpC inh detg: 6%; HCV inh: 10µM*; HCMV inh: -23; AmpC inh no detg: -2%

What do the screens show for `COC(=O)c1c(OCc2ccccn2)cc(=O)n2c1CCN(Cc1ccc3nsnc3c1)CC2`?
FMDV antiviral: -5%

What do the screens show for `Cn1c(N)c(C(=O)COC(=O)[C@@H]2CCCN2S(=O)(=O)c2ccc(Cl)cc2)c(=O)n(C)c1=O`?
FMDV antiviral: -7%; AmpC inh detg: 2%; HCV inh: 2%; HCMV inh: 12; AmpC inh no detg: 57%

Results for CNc1oc(-c2cccs2)nc1S(=O)(=O)c1ccccc1 ?
FMDV antiviral: 16%; AmpC inh detg: 0%; HCV inh: -6%; HCMV inh: -9; AmpC inh no detg: -11%

What do the screens show for `CCn1cc2nc(SCc3cccc(C(F)(F)F)c3)n(Cc3ccc(C)cc3)c(=O)c2n1`?
FMDV antiviral: 0%; AmpC inh detg: -1%; HCMV inh: -17

What do the screens show for `CCOc1ccccc1NC(=O)CSC1=C(C#N)C(c2ccco2)C(C(=O)Nc2nc3ccccc3s2)=C(C)N1` (stereo not drawn)?
FMDV antiviral: -7%; AmpC inh detg: 1%; HCV inh: 2%; HCMV inh: 12; AmpC inh no detg: 5µM*

What do the screens show for `CCCOc1ccc(F)cc1-c1cc(C(=O)Nc2ccc(C)c(NS(C)(=O)=O)c2)[nH]n1`?
FMDV antiviral: 35µM*; HCMV inh: -32

Results for O=C(COc1ccc(Cl)cc1)Nc1nc(-c2ccc(S(=O)(=O)N3CCOCC3)cc2)cs1 ?
FMDV antiviral: inconclusive; AmpC inh detg: -5%; HCV inh: 11µM*; HCMV inh: -10; AmpC inh no detg: -35%

What do the screens show for `O=C(CCC(=O)Nc1ccc(Cl)cc1Cl)N/N=C/c1ccc([N+](=O)[O-])o1`?
FMDV antiviral: -25%; AmpC inh detg: -15%; HCV inh: inconclusive; HCMV inh: -77*; AmpC inh no detg: -16%

How did CCn1c(C(=O)N2CCCC(C(=O)NCCCc3ccccc3)C2)cc2sccc21 (stereo not drawn) do in these assays?
AmpC inh detg: -4%; HCV inh: inconclusive; HCMV inh: -70*; AmpC inh no detg: 136%

How did COc1cc(C(=O)NNC(=O)COc2ccc(C)cc2)ccc1OCC(=O)N1CCOCC1 do in these assays?
FMDV antiviral: -6%; AmpC inh detg: inconclusive; HCV inh: -6%; HCMV inh: -34; AmpC inh no detg: -12%

What do the screens show for `O=C(/C=C\c1ccccc1)NC1CC(=O)N(c2ccccc2)C1` (stereo not drawn)?
FMDV antiviral: -12%; AmpC inh detg: 3%; HCMV inh: 37

What do the screens show for `COc1ccc(NC(=O)C2(C)Cc3c(-c4ccc(NC(C)=O)cc4)ccnc3O2)cn1` (stereo not drawn)?
FMDV antiviral: -6%; HCMV inh: -6

How did C/C(CC(C)(C)C1CCCCC1)=N\NC(N)=S do in these assays?
AmpC inh detg: inconclusive; HCV inh: 2.8µM*; HCMV inh: -88*; AmpC inh no detg: -30%

Results for CSc1nnc(CNC(=O)/C=C/c2ccccc2Cl)n1-c1ccc(F)cc1 ?
FMDV antiviral: -2%

How did CC(C)(CO)CNc1ccn2nccc2n1 do in these assays?
FMDV antiviral: -4%; HCMV inh: -70*

What do the screens show for `CCOC(=O)c1sc2ncn(CC(=O)Nc3cccc(C)c3)c(=O)c2c1C`?
FMDV antiviral: -14%; AmpC inh detg: 6%; HCMV inh: 12

Results for Cc1nn(-c2ccccc2)c(Cl)c1C(=O)NNC(=O)c1ccccc1O ?
FMDV antiviral: 38%; AmpC inh detg: -24%; HCV inh: 10µM*; HCMV inh: 62; AmpC inh no detg: -10%

Results for CC(=C1SC(=S)NC1=O)c1ccc(Cl)c(O)c1 ?
HCMV inh: 23

What do the screens show for `Cc1csc2nc(-c3ccc(NS(=O)(=O)c4cccc(F)c4)cc3)cn12`?
FMDV antiviral: 15%; AmpC inh detg: -2%; HCMV inh: -11

How did Nc1nc(N)c(Cc2ccc(Cl)cc2Cl)c(N)n1 do in these assays?
FMDV antiviral: inconclusive; AmpC inh detg: 2%; HCV inh: inconclusive; HCMV inh: -73*; AmpC inh no detg: -10%

Results for O=C(NCc1ccccc1CN1CCCC1)c1ccc(Cl)c(N2CCCC2=O)c1 ?
FMDV antiviral: 6%; AmpC inh detg: 1%; HCV inh: 18µM*; HCMV inh: -34; AmpC inh no detg: 4%

What do the screens show for `C=C(C)Cn1c2ccc(NC(=O)CCc3cccnc3)cc2c(=O)n1C`?
FMDV antiviral: -12%; HCMV inh: 6

How did CCCC(=O)N1c2nc(C(C)C)nn2C2(CCCCC2)[C@@H]2CCCC[C@@H]21 do in these assays?
FMDV antiviral: -6%; AmpC inh detg: 14%; HCMV inh: -75*

How did Cc1ccc(-c2cc(C(F)F)n3ncc(C(=O)Nc4c(C)nn(Cc5c(Cl)cccc5Cl)c4C)c3n2)cc1 do in these assays?
FMDV antiviral: -19%; AmpC inh detg: -5%; HCV inh: -15%; HCMV inh: -77*; AmpC inh no detg: -14%

What do the screens show for `Cc1nsc2c1ccc1ccccc12`?
FMDV antiviral: 14%; AmpC inh detg: -4%; HCV inh: 0%; HCMV inh: -37; AmpC inh no detg: -8%

Results for O=S(=O)(CCSc1nc2ccccc2o1)c1nc2ccccc2s1 ?
FMDV antiviral: 16µM*; AmpC inh detg: -15%; HCV inh: 11µM*; HCMV inh: 32; AmpC inh no detg: -28%

How did CC(CCc1ccccc1)NC(=O)CSc1n[nH]c(-c2ccc(F)cc2)n1 (stereo not drawn) do in these assays?
FMDV antiviral: inconclusive; AmpC inh detg: -2%; HCMV inh: -65*
